The values below come from PubChem BioAssay (NCI).

Test systems include NCI-H23 lung; NCI-H226 lung; NCI-H322M lung; HOP-62 NSCLC; NCI-H460 lung; HOP-92 NSCLC; NCI-H522 lung; A549/ATCC NSCLC; 786-0 renal; COLO 205 colon.
Assay in all cases: NCI-60 one-dose screen, 48 h (100 = growth as untreated, 0 = no growth, -100 = all killed)
What all share (settings): 10 µM unless noted

About 83,000 compounds went through this panel and 20% of them were active in at least one assay; those are over-represented in the sample as a whole.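 Compound tested at a single concentration for 48 hours in 96-well plates; a percent growth value below 10 was scored as active.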 A number with no mark means an inactive call. Active and inactive are the calls of the source.

With `COc1ccn2c(C(C)=O)cc(C(=O)c3ccc4c(c3)Sc3ccccc3N4)c2c1`, the growth is 28.3% with NCI-H23 lung; 26% in the assay with NCI-H226 lung; 42.8% with NCI-H322M lung; 20.2% in the assay with HOP-62 NSCLC; 4.07% (active) in the assay on NCI-H460 lung; 31.2% with HOP-92 NSCLC. For the same compound, the growth in the assay with NCI-H522 lung was -21.5% (active); in the assay on A549/ATCC NSCLC it was 10.5%; in the assay on 786-0 renal it was 10.7%; with COLO 205 colon, -41% (active).
`O=C(O)c1cn(C2CC2)c2cc(N3CCN(C(=O)Nc4nc(-c5ccccc5)cs4)CC3)c(F)cc2c1=O`: the growth was 9.06% (active) in the assay on NCI-H23 lung; 46.8% with NCI-H226 lung; 31.4% with NCI-H322M lung; 26% in the assay on HOP-62 NSCLC; 5.5% (active) in the assay with NCI-H460 lung; -21.5% (active) in the assay on HOP-92 NSCLC. The growth with NCI-H522 lung was -2.04% (active); in the assay on A549/ATCC NSCLC, 7.93% (active); in the assay with 786-0 renal it was 22.5%; with COLO 205 colon it was 51%.
In the case of `CCOC(=O)/C=C1\S/C(=N\Nc2ccc([N+](=O)[O-])cc2[N+](=O)[O-])N(Cc2ccccc2)C1=O`, the growth in the assay on NCI-H23 lung was 76.8%; with NCI-H226 lung, 93.1%; in the assay with NCI-H322M lung it was 97.9%; in the assay with HOP-62 NSCLC, 103%; with NCI-H460 lung, 93.1%; with HOP-92 NSCLC it was 71.5%. Also, the growth in the assay with NCI-H522 lung was 68.6%; with A549/ATCC NSCLC it was 93.2%; with 786-0 renal, 91.2%; in the assay on COLO 205 colon, 99.1%.
In the case of `CCOC(=O)c1cn2ncnc(Oc3ccc(NC(=O)NCCN4CCOCC4)c(Cl)c3)c2c1C`, the growth in the assay with NCI-H23 lung was 99.6%; in the assay on NCI-H226 lung, 92.9%; in the assay on NCI-H322M lung, 88.7%; in the assay with HOP-62 NSCLC, 87.1%; in the assay on NCI-H460 lung, 100%; with HOP-92 NSCLC it was 91.7%. Also, the growth was 93.9% in the assay on NCI-H522 lung, 99.2% with A549/ATCC NSCLC, 102% in the assay on 786-0 renal and 100% with COLO 205 colon.
Regarding `COc1ccc(-c2nc(NCCO)[nH]c(=O)c2C#N)cc1`, the growth was 95.1% with NCI-H23 lung; 99.9% in the assay on NCI-H226 lung; 95.8% in the assay with NCI-H322M lung; 86.3% with HOP-62 NSCLC; 112% with NCI-H460 lung; 98.5% in the assay with HOP-92 NSCLC. The growth with NCI-H522 lung is 88.5%; with A549/ATCC NSCLC, 98.5%; in the assay with 786-0 renal, 101%; with COLO 205 colon, 101%.
With `COc1cccc2c(=O)c3c(sc12)c(N1CCNCC1)nc1ccccc13`, the growth in the assay on NCI-H23 lung is 77.3%; in the assay with NCI-H226 lung, 88.2%; with NCI-H322M lung it was 92.8%; with HOP-62 NSCLC, 81%; in the assay on NCI-H460 lung, -55.1% (active); in the assay on HOP-92 NSCLC, 51.7%. Also, the growth in the assay on NCI-H522 lung was 77.2%; in the assay on A549/ATCC NSCLC, 48.6%; in the assay on 786-0 renal it was 78.9%; with COLO 205 colon, 30.9%.
As for `COc1cc(C(=O)N2N=C(c3ccc(S(C)(=O)=O)cc3)CC2c2ccco2)cc(OC)c1OC` (stereo not given), the growth was 76.9% in the assay on NCI-H23 lung; 77.4% in the assay on NCI-H226 lung; 95% in the assay with NCI-H322M lung; 67.3% in the assay with HOP-62 NSCLC; 58.2% in the assay on NCI-H460 lung; 39.8% in the assay on HOP-92 NSCLC. Also, the growth was 11.9% in the assay with NCI-H522 lung, 58.2% in the assay with A549/ATCC NSCLC, 75.1% with 786-0 renal and 69.8% with COLO 205 colon.
`COc1nc2ccccc2cc1-c1nc2c(cnn2-c2ccccc2)c(=O)[nH]1`: the growth is 46.2% in the assay with NCI-H23 lung; 73.3% in the assay on NCI-H226 lung; 82.1% with NCI-H322M lung; 44.2% in the assay on HOP-62 NSCLC; 24.4% in the assay on NCI-H460 lung; 64.6% in the assay with HOP-92 NSCLC. The growth was 21.6% in the assay on NCI-H522 lung, 50.2% in the assay with A549/ATCC NSCLC, 61.9% in the assay with 786-0 renal and 32.6% in the assay with COLO 205 colon.
In the case of `Cc1nc(/N=C(\N)NC(=O)Nc2cccc(Cl)c2)sc1C`, the growth in the assay on NCI-H23 lung was 73.2%; in the assay with NCI-H226 lung, 90.2%; with NCI-H322M lung, 92%; in the assay with HOP-62 NSCLC it was 71%; with NCI-H460 lung, 66%; in the assay on HOP-92 NSCLC it was 89.5%. In addition, the growth with NCI-H522 lung is 38.9%; with A549/ATCC NSCLC, 70.1%; in the assay on 786-0 renal, 97.8%; in the assay with COLO 205 colon it was 67.3%.
As to `CCCC1CCC(O)(C(C)(O)C(=O)NC2C(=O)N3NCCCC3C(=O)N(O)C(C)C(=O)N3NCCCC3C(=O)N3NCC(O)CC3C(=O)NC(C)C(=O)OC2C(C)C)OC1CC` (stereo not given), the growth with NCI-H23 lung was -85.9% (active); with NCI-H226 lung, -53.6% (active); with NCI-H322M lung, -90.8% (active); with HOP-62 NSCLC, -76% (active); in the assay with NCI-H460 lung, -82.4% (active); in the assay with HOP-92 NSCLC, -61.5% (active). Besides, the growth in the assay on NCI-H522 lung was -25% (active); in the assay with A549/ATCC NSCLC it was -66.4% (active); in the assay on 786-0 renal it was -78.6% (active); in the assay on COLO 205 colon it was -89% (active).
Regarding `CNCCCNc1nc2ccccc2c2c(=O)c3cc(F)ccc3sc12`, the growth with NCI-H23 lung was 70.1%; in the assay on NCI-H226 lung it was 81.7%; with NCI-H322M lung, 55.9%; with HOP-62 NSCLC, 47.9%; in the assay with NCI-H460 lung, -52.9% (active); in the assay with HOP-92 NSCLC it was 28.9%. In addition, the growth with NCI-H522 lung is 24.8%; with A549/ATCC NSCLC, 37.9%; with 786-0 renal, 61.5%; in the assay with COLO 205 colon, -47.8% (active).
For the compound `COc1c(N2CC3CCCN(C(C)=O)C3C2)c(F)cc2c(=O)c(C(=O)N[C@H]3C(O)[C@@H](O)C(CO)O[C@H]3O)cn(C3CC3)c12` (stereo not given in full), the growth was 105% in the assay with NCI-H23 lung; 108% in the assay on NCI-H226 lung; 106% with NCI-H322M lung; 103% in the assay on HOP-62 NSCLC; 108% in the assay on NCI-H460 lung; 103% in the assay with HOP-92 NSCLC. For the same compound, the growth in the assay with NCI-H522 lung is 94.9%; with A549/ATCC NSCLC it was 103%; in the assay on 786-0 renal, 101%; with COLO 205 colon, 110%.
As for `CCCCn1c(=O)c(-c2cc(-c3ccc(Cl)cc3)nc(-c3ccc(Cl)cc3)c2)cc2ccc(Cl)cc21`, the growth with NCI-H23 lung was 97.8%; in the assay on NCI-H226 lung, 98.5%; in the assay with NCI-H322M lung, 98.4%; in the assay on HOP-62 NSCLC it was 97.5%; in the assay with NCI-H460 lung, 106%; with HOP-92 NSCLC, 88.3%. The growth with NCI-H522 lung was 98.4%; with A549/ATCC NSCLC, 105%; in the assay on 786-0 renal, 103%; in the assay on COLO 205 colon, 105%.
